Data taken from the supplement of paper PMC9694430.

Experiments:
Assay in all cases: thermal shift delta Tm vs DMSO control; higher = stronger stabilization (binding)
Settings in all cases: 12.5 µM; protein concentration 2 µM
LOC_OS02G45750-cb003 = test system: LOC_OS02G45750-cb003
Procedure, shortened: (§1)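 The melting temperature shift given here is a triplicate mean, measured against protein that received only DMSO. Melting temperatures came from Boltzmann fits of differential scanning fluorimetry data on E. coli-expressed, purified rice kinase domain constructs. Each 19.5 μl well contained 2 μM kinase, 100 mM potassium phosphate pH 7.5, 150 mM NaCl, 10% glycerol, 5 × SYPRO Orange and compound in DMSO. Plates were scanned from 25°C to 95°C at 0.05°C/s.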

LOC_OS02G54510-cb004 = test system: LOC_OS02G54510-cb004
Procedure, shortened: as §1

LOC_OS03G04050-cb001 = test system: LOC_OS03G04050-cb001
Procedure, shortened: as §1

LOC_OS03G12390-cb001 = test system: LOC_OS03G12390-cb001
Procedure, shortened: as §1

LOC_OS03G27990-cb004 = test system: LOC_OS03G27990-cb004
Procedure, shortened: as §1

LOC_OS03G50450-cb001 = test system: LOC_OS03G50450-cb001
Procedure, shortened: as §1

LOC_OS03G50810-cb003 = test system: LOC_OS03G50810-cb003
Procedure, shortened: as §1

LOC_OS04G35114-cb001 = test system: LOC_OS04G35114-cb001
Procedure, shortened: as §1

LOC_OS04G38480-cb003 = test system: T1, LOC_OS04G38480-cb003
T1 sequence (whole entry): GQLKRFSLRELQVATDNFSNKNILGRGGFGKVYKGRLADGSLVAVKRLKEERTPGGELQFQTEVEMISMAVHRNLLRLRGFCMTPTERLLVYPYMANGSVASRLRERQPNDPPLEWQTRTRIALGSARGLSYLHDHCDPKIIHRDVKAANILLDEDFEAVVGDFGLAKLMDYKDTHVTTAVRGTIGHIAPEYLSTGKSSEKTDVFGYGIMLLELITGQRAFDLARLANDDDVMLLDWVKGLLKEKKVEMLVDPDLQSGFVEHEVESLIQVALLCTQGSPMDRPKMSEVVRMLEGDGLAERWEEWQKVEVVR
Procedure, shortened: as §1

LOC_OS04G41100-cb001 = test system: T2, LOC_OS04G41100-cb001
T2 sequence (whole entry): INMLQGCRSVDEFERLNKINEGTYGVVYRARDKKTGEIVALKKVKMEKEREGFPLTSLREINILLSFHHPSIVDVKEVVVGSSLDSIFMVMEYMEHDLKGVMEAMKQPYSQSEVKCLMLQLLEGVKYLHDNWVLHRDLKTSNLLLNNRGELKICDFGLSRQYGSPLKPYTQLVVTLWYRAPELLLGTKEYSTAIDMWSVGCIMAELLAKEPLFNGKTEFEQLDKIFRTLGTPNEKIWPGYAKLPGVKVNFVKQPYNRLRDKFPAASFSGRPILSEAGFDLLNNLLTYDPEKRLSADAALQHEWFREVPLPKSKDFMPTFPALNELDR
Procedure, shortened: as §1

LOC_OS04G57630-cb004 = test system: LOC_OS04G57630-cb004
Procedure, shortened: as §1

LOC_OS05G07850-cb002 = test system: LOC_OS05G07850-cb002
Procedure, shortened: as §1

LOC_OS05G16824-cb004 = test system: LOC_OS05G16824-cb004
Procedure, shortened: as §1

LOC_OS05G28520-cb001 = test system: LOC_OS05G28520-cb001
Procedure, shortened: as §1

LOC_OS05G30820-cb001 = test system: LOC_OS05G30820-cb001
Procedure, shortened: as §1

LOC_OS05G43570-cb004 = test system: LOC_OS05G43570-cb004
Procedure, shortened: as §1

LOC_OS06G16330-cb003 = test system: LOC_OS06G16330-cb003
Procedure, shortened: as §1

LOC_OS06G22820-cb001 = test system: T3, LOC_OS06G22820-cb001
T3 sequence (whole entry): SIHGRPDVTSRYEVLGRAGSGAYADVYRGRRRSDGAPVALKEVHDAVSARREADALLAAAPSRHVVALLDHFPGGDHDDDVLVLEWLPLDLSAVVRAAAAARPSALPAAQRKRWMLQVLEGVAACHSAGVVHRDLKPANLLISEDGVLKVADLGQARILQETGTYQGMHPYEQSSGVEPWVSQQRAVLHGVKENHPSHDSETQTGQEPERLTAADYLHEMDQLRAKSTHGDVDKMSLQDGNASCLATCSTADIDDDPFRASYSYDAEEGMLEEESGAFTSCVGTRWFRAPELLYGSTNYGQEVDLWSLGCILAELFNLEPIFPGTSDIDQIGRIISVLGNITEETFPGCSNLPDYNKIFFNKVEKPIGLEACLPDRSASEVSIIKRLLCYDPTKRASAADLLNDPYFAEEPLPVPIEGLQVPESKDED
Procedure, shortened: as §1

LOC_OS07G06570-cb004 = test system: LOC_OS07G06570-cb004
Procedure, shortened: as §1

LOC_OS07G07230-cb001 = test system: LOC_OS07G07230-cb001
Procedure, shortened: as §1

Chain of LOC_OS06G16330-cb003 (as listed by the source): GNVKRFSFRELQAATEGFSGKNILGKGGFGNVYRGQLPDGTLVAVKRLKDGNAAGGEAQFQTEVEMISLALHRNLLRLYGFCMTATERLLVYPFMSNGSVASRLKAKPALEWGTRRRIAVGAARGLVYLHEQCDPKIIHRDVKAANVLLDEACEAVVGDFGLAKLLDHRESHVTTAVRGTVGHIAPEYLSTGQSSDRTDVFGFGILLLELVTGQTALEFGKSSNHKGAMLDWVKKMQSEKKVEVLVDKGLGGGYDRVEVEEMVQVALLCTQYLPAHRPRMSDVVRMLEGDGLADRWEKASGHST

| Structure (SMILES) | thermal shift delta Tm (LOC_OS02G45750-cb003) | thermal shift delta Tm (LOC_OS02G54510-cb004) | thermal shift delta Tm (LOC_OS03G04050-cb001) | thermal shift delta Tm (LOC_OS03G12390-cb001) | thermal shift delta Tm (LOC_OS03G27990-cb004) | thermal shift delta Tm (LOC_OS03G50450-cb001) | thermal shift delta Tm (LOC_OS03G50810-cb003) | thermal shift delta Tm (LOC_OS04G35114-cb001) | thermal shift delta Tm (LOC_OS04G38480-cb003) | thermal shift delta Tm (LOC_OS04G41100-cb001) | thermal shift delta Tm (LOC_OS04G57630-cb004) | thermal shift delta Tm (LOC_OS05G07850-cb002) | thermal shift delta Tm (LOC_OS05G16824-cb004) | thermal shift delta Tm (LOC_OS05G28520-cb001) | thermal shift delta Tm (LOC_OS05G30820-cb001) | thermal shift delta Tm (LOC_OS05G43570-cb004) | thermal shift delta Tm (LOC_OS06G16330-cb003) | thermal shift delta Tm (LOC_OS06G22820-cb001) | thermal shift delta Tm (LOC_OS07G06570-cb004) | thermal shift delta Tm (LOC_OS07G07230-cb001) |
| --- | --- | --- | --- | --- | --- | --- | --- | --- | --- | --- | --- | --- | --- | --- | --- | --- | --- | --- | --- | --- |
| CCCCNc1ncc(C(=O)NCc2ccc(-n3ccnc3)cc2)c(NC2CCC(O)CC2)n1 (stereo not given) | 12.4 °C | 0.46 °C | 0.27 °C | 2.82 °C | 5.72 °C | 1.85 °C | 4.77 °C | 9.02 °C | 2.91 °C | 0.89 °C | 3.08 °C | 11 °C | 8.45 °C | 0.43 °C | 1 °C | 0.57 °C | 11.2 °C | 0.49 °C | 1.44 °C | 0.57 °C |
| CN1CCC(CNc2ccc3ncc(-c4cccc(OC(F)(F)F)c4)n3n2)CC1 [SGI-1776 free base] | 3.47 °C | 0.36 °C | -0.12 °C | 0.16 °C | 0.31 °C | 0.18 °C | 3.02 °C | 4.33 °C | 1.08 °C | 0.53 °C | 1.46 °C | 12 °C | 3.25 °C | 0.98 °C | 0.86 °C | 0.36 °C | 3.37 °C | 0.41 °C | 0.32 °C | 0.72 °C |
| O=C1Nc2ccc(CN3C(=O)CSC3=O)cc2/C1=C/c1cc(CN2CCOCC2)c[nH]1 | 2.91 °C | 0.28 °C | 0.58 °C | 4.37 °C | 0.63 °C | 0.68 °C | 2 °C | 3.48 °C | 3.05 °C | 0.46 °C | 1.02 °C | 6.39 °C | 8.47 °C | 0.01 °C | 0.12 °C | 0.23 °C | 9.36 °C | 1.05 °C | 1.86 °C | 0.48 °C |
